Laboratory results published in PubChem BioAssay (NCI).
Compounds without any hit were thinned out: in the full panel of roughly 83,000, 20% have a hit.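 Note: values are percent growth. 100 is the growth of untreated cells, values between 100 and 0 indicate rising inhibition; between -100 and 0 indicates cell death.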 Active and inactive are the calls of the source. Rule for the calls: active = growth percent below 10; inactive = the rest.

Assays:
Assay in all cases: NCI-60 one-dose screen, 48 h (100 = growth as untreated, 0 = no growth, -100 = all killed)
Details in all cases: 10 µM unless noted
RPMI-8226 leukemia = tested on: RPMI-8226 leukemia
OVCAR-8 ovarian = tested on: OVCAR-8 ovarian
OVCAR-5 ovarian = tested on: OVCAR-5 ovarian
OVCAR-4 ovarian = tested on: OVCAR-4 ovarian
SK-OV-3 ovarian = tested on: SK-OV-3 ovarian
IGROV1 ovarian = tested on: IGROV1 ovarian
OVCAR-3 ovarian = tested on: OVCAR-3 ovarian
HS 578T breast = tested on: HS 578T breast
NCI/ADR-RES ovarian = tested on: NCI/ADR-RES ovarian
T-47D breast = tested on: T-47D breast
BT-549 breast = tested on: BT-549 breast
MDA-MB-435 melanoma = tested on: MDA-MB-435 melanoma
SW-620 colon = tested on: SW-620 colon
MCF7 breast = tested on: MCF7 breast
HCT-116 colon = tested on: HCT-116 colon
HCC-2998 colon = tested on: HCC-2998 colon
KM12 colon = tested on: KM12 colon

Measured: growth

C1=CC2=CC=C3C=CC=C4C(c5nc6c7ccccc7c7ccccc7c6[nH]5)=CC(=C1)C2C34 (centres undefined)
inactive: RPMI-8226 leukemia 89.5% | OVCAR-8 ovarian 97.7% | OVCAR-5 ovarian 115% | OVCAR-4 ovarian 119% | SK-OV-3 ovarian 93.9% | IGROV1 ovarian 86.8% | OVCAR-3 ovarian 93.4% | HS 578T breast 93.9% | NCI/ADR-RES ovarian 92.9% | T-47D breast 60% | BT-549 breast 97.3% | MDA-MB-435 melanoma 99.9% | SW-620 colon 98.3% | MCF7 breast 76.9% | HCT-116 colon 83.3% | HCC-2998 colon 111% | KM12 colon 86.5%

C=CCn1c(SCC(=O)Nc2ccc(C(=O)/C=C/c3cc(OC)c(OC)c(OC)c3)cc2)nnc1-c1ccc(Cl)cc1
active: RPMI-8226 leukemia -21.6% | OVCAR-8 ovarian 7.91% | OVCAR-3 ovarian -41.9% | MDA-MB-435 melanoma 5.58% | MCF7 breast -3.5% | HCT-116 colon -62.2% | HCC-2998 colon -8.4% | KM12 colon 9.43%
inactive: OVCAR-5 ovarian 88.9% | OVCAR-4 ovarian 37.3% | SK-OV-3 ovarian 51.4% | IGROV1 ovarian 14.3% | HS 578T breast 48.6% | NCI/ADR-RES ovarian 41.3% | T-47D breast 18.1% | BT-549 breast 10.4% | SW-620 colon 11.8%

N#CC(C#N)=C1NC(c2ccccc2)=C(c2ccccc2)C(c2ccccc2Cl)=C1C#N
inactive: RPMI-8226 leukemia 113% | OVCAR-8 ovarian 88.1% | OVCAR-5 ovarian 105% | OVCAR-4 ovarian 117% | SK-OV-3 ovarian 103% | IGROV1 ovarian 108% | OVCAR-3 ovarian 108% | HS 578T breast 120% | NCI/ADR-RES ovarian 96% | T-47D breast 102% | BT-549 breast 86.2% | MDA-MB-435 melanoma 114% | SW-620 colon 110% | MCF7 breast 97.1% | HCT-116 colon 94.1% | HCC-2998 colon 99.5% | KM12 colon 113%

C=C1C(=O)O[C@H]2[C@H]1CC/C(COC(=O)NCC(=O)Nc1ccc(OC)c(C(N)=O)c1O)=C\CC[C@@]1(C)O[C@@H]21
inactive: OVCAR-8 ovarian 75.3% | OVCAR-5 ovarian 102% | OVCAR-4 ovarian 68.3% | SK-OV-3 ovarian 100% | IGROV1 ovarian 21.6% | OVCAR-3 ovarian 25.7% | HS 578T breast 89.3% | NCI/ADR-RES ovarian 104% | T-47D breast 34.4% | BT-549 breast 47.4% | MDA-MB-435 melanoma 56.3% | SW-620 colon 10.6% | MCF7 breast 18.6% | HCT-116 colon 36% | HCC-2998 colon 102% | KM12 colon 92.8%
active: RPMI-8226 leukemia 2.96%

CC(C)C1=C[C@@]23CC[C@H]4[C@](C)(COCCC#N)CCC[C@]4(C)[C@H]2C[C@@H]1[C@@H]1[C@H]3[C@@H](OCCC#N)CC[C@@H]1OCCC#N
active: MCF7 breast 9.61%
inactive: RPMI-8226 leukemia 18.7% | OVCAR-8 ovarian 34.4% | OVCAR-5 ovarian 65.9% | OVCAR-4 ovarian 27.1% | SK-OV-3 ovarian 64.3% | IGROV1 ovarian 23.5% | OVCAR-3 ovarian 37.1% | HS 578T breast 64.5% | NCI/ADR-RES ovarian 27.8% | T-47D breast 10.5% | BT-549 breast 39.4% | MDA-MB-435 melanoma 40.1% | SW-620 colon 47.4% | HCT-116 colon 24.6% | HCC-2998 colon 44.4% | KM12 colon 32.7%

CSc1cccc(NC(=O)Nc2nc3c(C)cccc3s2)c1
inactive: RPMI-8226 leukemia 60.7% | OVCAR-8 ovarian 93.9% | OVCAR-5 ovarian 117% | OVCAR-4 ovarian 85% | SK-OV-3 ovarian 97.1% | IGROV1 ovarian 90.2% | OVCAR-3 ovarian 117% | HS 578T breast 87.7% | NCI/ADR-RES ovarian 91.5% | T-47D breast 95% | BT-549 breast 119% | MDA-MB-435 melanoma 106% | SW-620 colon 113% | MCF7 breast 76.4% | HCT-116 colon 93% | HCC-2998 colon 106% | KM12 colon 107%

COc1ccc(N(C)c2nc(Cl)nc3ccn(C)c23)cc1
active: RPMI-8226 leukemia 6.35% | OVCAR-8 ovarian 0.816% | SK-OV-3 ovarian 7.76% | OVCAR-3 ovarian -12.3% | NCI/ADR-RES ovarian 3.41% | BT-549 breast -4.36% | MDA-MB-435 melanoma -26.4% | HCT-116 colon -7.01% | KM12 colon 5.77%
inactive: OVCAR-5 ovarian 30.6% | OVCAR-4 ovarian 36.6% | IGROV1 ovarian 26.1% | HS 578T breast 36.8% | T-47D breast 74.9% | SW-620 colon 21.9% | MCF7 breast 13.6% | HCC-2998 colon 15.8%

CCOC(=O)C1CCN(S(=O)(=O)/N=C2/NC(=O)NC2=C(Cl)Cl)CC1
active: RPMI-8226 leukemia 6.17% | IGROV1 ovarian -54.4% | OVCAR-3 ovarian -81.2% | BT-549 breast -9.2% | MDA-MB-435 melanoma -7.61% | SW-620 colon -63.9% | HCT-116 colon 9.4% | HCC-2998 colon -10.1%
inactive: OVCAR-8 ovarian 21.4% | OVCAR-5 ovarian 64% | OVCAR-4 ovarian 80% | SK-OV-3 ovarian 70.9% | HS 578T breast 24.1% | NCI/ADR-RES ovarian 68.6% | T-47D breast 55% | MCF7 breast 16.4% | KM12 colon 12.8%

COc1cc2nc3c(=O)n(CCN(C)C)cnn3c(=O)c2cc1OC
inactive: RPMI-8226 leukemia 121% | OVCAR-8 ovarian 111% | OVCAR-5 ovarian 99% | OVCAR-4 ovarian 101% | SK-OV-3 ovarian 104% | IGROV1 ovarian 100% | OVCAR-3 ovarian 103% | HS 578T breast 92.8% | NCI/ADR-RES ovarian 98.3% | T-47D breast 112% | BT-549 breast 98.6% | MDA-MB-435 melanoma 97.3% | SW-620 colon 97% | MCF7 breast 95.9% | HCT-116 colon 101% | HCC-2998 colon 99.3% | KM12 colon 95.1%

CCCCc1nc(Cl)c(C2CC(c3ccc(Cl)cc3)=NN2c2cc(Cl)cc(Cl)c2)[nH]1 (centres undefined)
inactive: RPMI-8226 leukemia 90.9% | OVCAR-8 ovarian 68.5% | OVCAR-5 ovarian 94.2% | OVCAR-4 ovarian 63.5% | SK-OV-3 ovarian 92.4% | IGROV1 ovarian 71.1% | OVCAR-3 ovarian 65.9% | HS 578T breast 59.6% | NCI/ADR-RES ovarian 78.8% | T-47D breast 75% | BT-549 breast 72% | MDA-MB-435 melanoma 83.2% | SW-620 colon 16.8% | MCF7 breast 85.1% | HCT-116 colon 63.9% | HCC-2998 colon 102% | KM12 colon 89%

Cc1cccc(C)c1NC(=O)CN(CC(C)C)CC(O)COc1ccccc1 (centres undefined)
inactive: RPMI-8226 leukemia 89.2% | OVCAR-8 ovarian 105% | OVCAR-5 ovarian 99.9% | OVCAR-4 ovarian 86.9% | SK-OV-3 ovarian 90.1% | IGROV1 ovarian 94.3% | OVCAR-3 ovarian 111% | HS 578T breast 118% | NCI/ADR-RES ovarian 86.7% | T-47D breast 85.3% | BT-549 breast 82.4% | MDA-MB-435 melanoma 102% | SW-620 colon 93.6% | MCF7 breast 83.3% | HCT-116 colon 86.8% | HCC-2998 colon 95.8% | KM12 colon 100%

Cc1nc2sc(C(=O)Nc3cccc(Cl)c3C)c(N)c2cc1C(C)O (centres undefined)
active: OVCAR-3 ovarian -5.67% | NCI/ADR-RES ovarian 7.9% | MDA-MB-435 melanoma 1.51%
inactive: RPMI-8226 leukemia 17.8% | OVCAR-8 ovarian 21.9% | OVCAR-5 ovarian 55.8% | OVCAR-4 ovarian 54.2% | SK-OV-3 ovarian 22.8% | IGROV1 ovarian 31.6% | HS 578T breast 31.8% | T-47D breast 44.4% | BT-549 breast 51.3% | SW-620 colon 38.5% | MCF7 breast 16.6% | HCT-116 colon 13.9% | HCC-2998 colon 30.4% | KM12 colon 19.1%

CC(=O)Nc1nc2c(c(N)c1C#N)C(c1cccc(Cl)c1)C1=C(CCCC1=O)N2c1sc2c(c1C#N)CCCC2 (centres undefined)
inactive: RPMI-8226 leukemia 22% | OVCAR-8 ovarian 37% | OVCAR-5 ovarian 87.1% | OVCAR-4 ovarian 57.5% | SK-OV-3 ovarian 54.7% | IGROV1 ovarian 59.4% | OVCAR-3 ovarian 56.1% | HS 578T breast 73.7% | NCI/ADR-RES ovarian 46.7% | T-47D breast 36.7% | BT-549 breast 45.9% | MDA-MB-435 melanoma 65.5% | SW-620 colon 80.3% | MCF7 breast 20.7% | HCT-116 colon 33.3% | HCC-2998 colon 45.7% | KM12 colon 49.1%

O=C1NC(SCc2ccc(F)cc2)=N/C1=C/c1cccc(OCc2ccc(Cl)cc2)c1
active: OVCAR-4 ovarian -48.4% | HCT-116 colon -10.9%
inactive: RPMI-8226 leukemia 53.5% | OVCAR-8 ovarian 52.8% | OVCAR-5 ovarian 66.1% | SK-OV-3 ovarian 55.4% | IGROV1 ovarian 26.6% | OVCAR-3 ovarian 18.1% | HS 578T breast 29.6% | NCI/ADR-RES ovarian 65.8% | T-47D breast 53.5% | BT-549 breast 87.2% | MDA-MB-435 melanoma 88.5% | SW-620 colon 54.1% | MCF7 breast 64.1% | HCC-2998 colon 92.1% | KM12 colon 88.9%

N#Cc1c(-c2ccc(F)cc2)c(C#N)c2c(C#N)c(N)nn2c1N
inactive: RPMI-8226 leukemia 104% | OVCAR-8 ovarian 103% | OVCAR-5 ovarian 96.1% | OVCAR-4 ovarian 100% | SK-OV-3 ovarian 82.2% | IGROV1 ovarian 80.9% | OVCAR-3 ovarian 98.7% | HS 578T breast 98% | NCI/ADR-RES ovarian 99.9% | T-47D breast 66.4% | BT-549 breast 95.9% | MDA-MB-435 melanoma 101% | SW-620 colon 107% | MCF7 breast 96.7% | HCT-116 colon 92.5% | HCC-2998 colon 90.3% | KM12 colon 94.1%

CC[C@]12C=CCN3CC[C@@]4(c5ccc(OC)cc5N(C)[C@H]4[C@@](O)(C(=O)OC)[C@@H]1OC(=O)CCC(=O)O[C@H]1CC[C@H]4[C@@H]5CC[C@H]6CC(=O)CC[C@]6(C)[C@H]5CC[C@]14C)[C@@H]32
active: RPMI-8226 leukemia 0.329% | T-47D breast 8.78% | MCF7 breast 9.98% | HCT-116 colon 9.84%
inactive: OVCAR-8 ovarian 25.7% | OVCAR-5 ovarian 34.6% | OVCAR-4 ovarian 36.6% | SK-OV-3 ovarian 35.3% | IGROV1 ovarian 28.6% | OVCAR-3 ovarian 23.8% | HS 578T breast 43.4% | NCI/ADR-RES ovarian 25.4% | BT-549 breast 11.6% | MDA-MB-435 melanoma 29.4% | SW-620 colon 21.3% | HCC-2998 colon 41.4% | KM12 colon 22.4%

COC(=O)c1ccc2c(c1)n(Cc1ccc3ccccc3c1)c[n+]2Cc1ccc2ccccc2c1
inactive: OVCAR-8 ovarian 52.9% | OVCAR-5 ovarian 55.6% | OVCAR-4 ovarian 35.5% | SK-OV-3 ovarian 75.5% | OVCAR-3 ovarian 15.6% | HS 578T breast 67.6% | NCI/ADR-RES ovarian 101% | BT-549 breast 56.7% | SW-620 colon 37.6% | MCF7 breast 29.2% | HCT-116 colon 32% | HCC-2998 colon 33.9%
active: RPMI-8226 leukemia -5.06% | IGROV1 ovarian 4.97% | T-47D breast 0.0638% | MDA-MB-435 melanoma 4.2% | KM12 colon -8.69%
